About 3,200 (25%) of roughly 13,000 compounds showed an effect of 50% or more. This is one part of the list.

The test has as its system P. falciparum stage V gametocytes. More on the design: BacTiter-Glo ATP luminescence viability of purified stage V gametocytes in 384-well plates, per cent inhibition versus DMSO. The note with it: 48 h, 5 µM; inhibitor.
Consider `COc1ccc(-c2cccc(NC(=O)c3cccc(C#N)c3)c2)cc1CN1CCCC1` [TCMDC-132623], for which the “% Inhibition” value is 25.04%.

`CCNc1cc(C(=O)N[C@@H](Cc2ccccc2)[C@H](O)CNC2CCC(F)(F)CC2)c(F)c(N2CCCCS2(=O)=O)c1` [TCMDC-135448]: the “% Inhibition” value is 35.59%.

In the case of `COc1ccc(-c2ccc(CNCc3ccsc3)cc2)cc1S(=O)(=O)NCCN1CCCC1` [TCMDC-132283], the “% Inhibition” value is 107.3%.

Turning to `O=C(NC1CCN(c2ccnc3cc(Cl)ccc23)C1)c1ccccc1F` (centres unmarked) [TCMDC-133660], the “% Inhibition” value was determined as -3.046%.

For the compound `CCc1cn2c3c(cc(C(=O)N[C@@H](Cc4cccc(F)c4)[C@H](O)CNC4CC4)cc13)N(C)S(=O)(=O)CC2` [TCMDC-135651], the “% Inhibition” value is -23.22%.

Consider `O=C(/C=C/c1ccc(Cl)c(Cl)c1)NC1CCN(Cc2ccc(O)cc2)CC1` [TCMDC-141741], for which the “% Inhibition” value was 16.03%.

Turning to `COc1ccc2nccc(N3CCN(CCNCc4ccc5c(n4)NC(=O)CS5)CC3)c2n1` [TCMDC-141967], the “% Inhibition” value was -20.32%.

For `Cc1cccc2[nH]c(-c3cccc(-c4cccc(CN5CCN(c6ccncc6)CC5)c4)c3)nc12` [TCMDC-132910], the “% Inhibition” value is 41.94%.

With `c1cncc(Oc2ccc(Nc3ccnc4cc(-c5cccc(CN6CCCCC6)c5)ccc34)cc2)c1` [TCMDC-138491], the “% Inhibition” value amounted to 61.6%.

In the case of `Cc1noc(C)c1-c1cccc(CNCc2ccc(-c3cccc(-c4nc5cccc(C)c5[nH]4)c3)cc2)c1.O=C(O)C(F)(F)F` [TCMDC-133052], the “% Inhibition” value is reported as -22.75%.

Turning to `CN1CCN(Cc2ccc(-c3cc4nccc(Nc5ccc(Oc6ccccc6)cc5)c4cc3Cl)o2)CC1` [TCMDC-138463], the “% Inhibition” value is given as 37.01%.

`O=C(Nc1ccc(C(F)(F)F)cc1)NC1CCN(c2ccnc3cc(Cl)ccc23)CC1` [TCMDC-133568]: the “% Inhibition” value amounted to -13.61%.

With `CCn1ccc2c(N3CCCC3=O)cc(C(=O)N[C@@H](Cc3ccccc3)[C@H](O)CNC(C)(C)CCCC(C)C)cc21` [TCMDC-135313], the “% Inhibition” value was determined as 55.34%.

On to `Cc1cccc2nc(-c3ccc(-c4cccc(CNCCN5CCNCC5)c4)cc3)[nH]c12` [TCMDC-132867], for which the “% Inhibition” value stood at 101.3%.

As for `O=C(NCC1CCN(CC2CCCCC2)C1)c1cc(-c2cccc(Cl)c2)cs1` (stereo not drawn) [TCMDC-134423], the “% Inhibition” value is listed as 42.83%.

Consider `Cc1c(Br)cc2[nH]c(-c3ccc(C(=O)NC4CCN(Cc5ccccc5)CC4)cc3)nc2c1C` [TCMDC-140026], for which the “% Inhibition” value was -88.51%.

Consider `O=C(/C=C/c1ccc(Cl)c(Cl)c1)NCCCCCN1CCC(c2c[nH]c3ccccc23)CC1` [TCMDC-139172], for which the “% Inhibition” value stood at 95.4%.

Take `O=C(Nc1ccc2nc3n(c(=O)c2c1)CCCCC3)C(=O)N1CCC(Cc2ccccc2)CC1` [TCMDC-125294]: the “% Inhibition” value was found to be -23.73%.

Take `O=C(c1cc(C(=O)NCc2ccc(Cl)cc2)c(=O)n(Cc2ccc(Cl)cc2)c1)c1cc(Cl)ccc1O` [TCMDC-124339]: the “% Inhibition” value is -61.86%.

Regarding `CCC(NCc1ccc(-c2cncc(C(=O)NCC(C)C)c2)cc1)c1ccccc1` (centres unmarked) [TCMDC-134237], the “% Inhibition” value was 15.84%.

Consider `c1ccc(-c2csc(Nc3nc4cc5c(cc4s3)OCO5)n2)nc1` [TCMDC-124550], for which the “% Inhibition” value stood at 41.05%.

On to `COc1ccc2ncc(Cl)c(NCC3(O)CCC(NCc4ccc5c(n4)NC(=O)CS5)CC3)c2n1` (centres unmarked) [TCMDC-134671], for which the “% Inhibition” value is given as 11.29%.

Take `CCC[C@@H]([C@@H](CC1CCCCC1)C(=O)N[C@@H](CCCCNS(C)(=O)=O)C(=O)Nc1nccs1)N(O)C=O` [TCMDC-138143]: the “% Inhibition” value is recorded as 41.43%.

With `O=C(CCc1c[nH]cn1)Nc1cccc(-c2ccc(-c3nc4cc(F)ccc4[nH]3)s2)c1` [TCMDC-132160], the “% Inhibition” value is recorded as 19.34%.

In the case of `C=C(NC(=O)c1cc(C)cc(C)c1)C(=O)OC` [TCMDC-131725], the “% Inhibition” value is reported as 5.196%.

For `O=[N+]([O-])c1ccc(/C=N/Nc2cc(-c3ccccc3)nc3ccccc23)o1` [TCMDC-142051], the “% Inhibition” value stood at 34.86%.

For the compound `CC(C)C[C@H](NC(=O)[C@H](Cc1ccccc1)NC(=O)CCN1C(=O)COc2ccc(C(=O)O)cc21)C(=O)NC(CC1CCCCC1)C(O)CC(=O)NCCCn1ccnc1` (some centres unmarked) [TCMDC-131640], the “% Inhibition” value was 6.577%.

For the compound `CC(C)COc1ccc(Cl)cc1Cc1nc(-c2nc3ccc(CN4CCCCC4)cc3[nH]2)co1` [TCMDC-136811], the “% Inhibition” value was -22.76%.

Take `Cc1nnsc1C(=O)Nc1cccc(-c2ccc(-c3nc4ccc(C(F)(F)F)cc4[nH]3)cc2)c1` [TCMDC-137088]: the “% Inhibition” value was 70.24%.

As to `COc1ccc2nccc([C@@H](O)CN3CCC(NCc4cc5cccc(OC)c5o4)CC3)c2c1` [TCMDC-140683], the “% Inhibition” value is on record as -7.327%.

As to `COc1ccccc1C1CCN(C2CCC(NC(=O)/C=C/c3ccc(F)c(F)c3)CC2)CC1` (stereo not drawn) [TCMDC-133493], the “% Inhibition” value is -77.67%.

In the case of `CC[C@H]1CN2CC[C@@H]1C[C@H]2[C@H](O)c1cc(N2CCC(N3CCCCC3)CC2)nc2ccc(OC)cc12` [TCMDC-141442], the “% Inhibition” value is on record as 105.7%.

`COc1ccccc1CCNc1nc(C)cc(NCCC(=O)NCCOc2ccccc2)n1` [TCMDC-134799]: the “% Inhibition” value is 41.79%.

As to `Cc1cc(Cl)ccc1NC(=O)NCCCCCN1CCC(c2c[nH]c3ccccc23)CC1` [TCMDC-139168], the “% Inhibition” value turned out to be -22.23%.

As to `CO/C(=C\C=C\c1cc2cc(Cl)c(Cl)cc2[nH]1)C(=O)NC1CC2CCCC(C1)N2C` (stereo not drawn) [TCMDC-139067], the “% Inhibition” value is given as 19.33%.

Consider `O=c1[nH]c(NCCCNCc2cc3c(Cl)cc(Cl)cc3[nH]2)nc2ccsc12` [TCMDC-139925], for which the “% Inhibition” value is -0.4742%.

Take `NC(=O)c1ccccc1OCC(=O)Nc1cccc(-c2ccc(-c3nc4ccccc4[nH]3)cc2)c1` [TCMDC-132128]: the “% Inhibition” value is reported as 7.419%.

For `FC(F)(F)c1cccc(Nc2nc3ccccc3nc2Nc2cccc(C(F)(F)F)c2)c1` [TCMDC-124162], the “% Inhibition” value is listed as 95.6%.

As to `O=C(NCc1cccs1)[C@H](Cc1ccccc1)Nc1ccnc(NCCc2ccc(F)cc2)n1` [TCMDC-134825], the “% Inhibition” value is reported as 42.49%.

In the case of `CC(C)Oc1cc2c(cc1NS(=O)(=O)c1ccc(-c3cccs3)cc1)CCN(C)CC2` [TCMDC-141486], the “% Inhibition” value is recorded as 15.65%.

`C=CCOC(=O)N1CCC(CNCc2cccc(-c3ccc(-c4nc5cccc(C)c5[nH]4)cc3)c2)C1.O=C(O)C(F)(F)F` (stereo not drawn) [TCMDC-133040]: the “% Inhibition” value is 4.148%.

As to `CC(C)(C)OC(=O)[C@H](CC(N)=O)NC(=O)c1ccc(-c2ccc(-c3nc4cc(C(F)(F)F)ccc4[nH]3)s2)cc1` [TCMDC-132340], the “% Inhibition” value worked out at -23.75%.

As to `CN1CCN(c2ccnc3ccc(NC(=O)Nc4ccc(-c5ccncc5)c5ccccc45)cc23)CC1` [TCMDC-139251], the “% Inhibition” value was -4.793%.

For `CN(C)CC1CCCN1Cc1ccccc1-c1cnn(C)c(=O)c1Oc1cccc(C#N)c1` (stereo not drawn) [TCMDC-135097], the “% Inhibition” value is on record as -59.69%.

For the compound `CC1CCN(CC[C@H]2CCCN2S(=O)(=O)c2cccc(NC(=O)c3ccc(-c4ccccc4)cc3)c2)CC1` [TCMDC-141076], the “% Inhibition” value was -81.19%.

With `COc1ccccc1C1CC(c2ccccc2)=NN1C(=O)c1ccco1` (centres unmarked) [TCMDC-124921], the “% Inhibition” value is 5.682%.

Regarding `COc1ccc(CCNc2ccnc3cc(Cl)ccc23)cc1OC` [TCMDC-138550], the “% Inhibition” value stood at -32.91%.

Turning to `CCc1ccc(NC(=O)c2ccc(CN3CCCN(CCC(C)C)CC3)cc2)cc1` [TCMDC-136448], the “% Inhibition” value is -6.236%.

For the compound `O=C(CNC1CCCCC1)c1ccc(O)c(O)c1` [TCMDC-123961], the “% Inhibition” value came to 59.16%.

For the compound `COc1ccc2[nH]cc(C3CCN(CCCCNC(=O)c4ccc(NC(=O)c5ccc(Cl)cc5)cc4)CC3)c2c1` [TCMDC-138328], the “% Inhibition” value is -10.4%.

Consider `CN1CCC(NCc2ccc(-c3ccc(C(F)(F)F)cc3)cc2)CC1` [TCMDC-141094], for which the “% Inhibition” value came out at -30.31%.

In the case of `Cc1cccc2[nH]c(-c3cccc(-c4cccc(NC(=O)Nc5ccsc5)c4)c3)nc12` [TCMDC-133213], the “% Inhibition” value is reported as -5.013%.

For the compound `CCCCCc1cc(O)c2c(c1)OC(C)(C)CC2C1=CCN(Cc2ccccc2)CC1` (centres unmarked) [TCMDC-131335], the “% Inhibition” value amounted to -27.18%.

With `COc1cc2nc(NCC3CCN(C(=O)c4ccc(-c5ccc(C(=O)N(C)C)cc5C)cc4)CC3)nc(N)c2cc1OC` [TCMDC-138182], the “% Inhibition” value is -26.73%.

In the case of `Cn1c(Nc2cc(C(C)(C)C)on2)nc2cc(Nc3ccnc(Nc4cccc(S(=O)(=O)N5CCOCC5)c4)n3)ccc21` [TCMDC-134098], the “% Inhibition” value worked out at 97.72%.

In the case of `COc1cc(NC(=O)N2CCc3ccc(OCCC4CCCN4C)cc32)cc(C(F)(F)F)c1` (centres unmarked) [TCMDC-140248], the “% Inhibition” value is recorded as -14.34%.

As to `CC(C)c1ccc(NC(=O)c2ccc(C(=O)NC3CCN(CC4CCCCC4)C3)cc2)cc1` (stereo not drawn) [TCMDC-136743], the “% Inhibition” value is given as -27.55%.

`CN1CCN(Cc2ccc(-c3ccc4c(Nc5ccc(Oc6ccccn6)cc5)ccnc4c3)o2)CC1` [TCMDC-138420]: the “% Inhibition” value was 73.84%.

With `COc1cc(OCCCN(C)Cc2ccc(OC)c(OC)c2)ccc1NC(=O)c1cccc2c(=O)c3cccc(F)c3[nH]c12` [TCMDC-131853], the “% Inhibition” value is 16.5%.

On to `Oc1c(C(Nc2ccccn2)c2ccco2)cc(Cl)c2cccnc12` (centres unmarked) [TCMDC-125324], for which the “% Inhibition” value is 60.61%.

On to `COc1ccc(Cc2c(N)nc3nc(N)nc(N)c3c2C)cc1` [TCMDC-138061], for which the “% Inhibition” value came to 18.63%.

With `C=CCOC(=O)N1CCC(CNCc2ccc(-c3ccc(-c4nc5cc(C(F)(F)F)ccc5[nH]4)cc3)cc2)C1.O=C(O)C(F)(F)F` (stereo not drawn) [TCMDC-133041], the “% Inhibition” value was -74.05%.

`Nc1c2ccccc2nc2cc(C(F)(F)F)ccc12` [TCMDC-142006]: the “% Inhibition” value was determined as 51.79%.

For `Cc1ccc2c(NC(=O)Nc3ccc(N(C)C)cc3)cc(C)nc2c1` [TCMDC-140144], the “% Inhibition” value is -85.96%.

On to `CN1CCCC(OC(=O)c2ccccc2)C1` (stereo not drawn) [TCMDC-125511], for which the “% Inhibition” value is given as 3.276%.

As usually defined, the % Inhibition is the change of the read-out against control, counted positive when it falls.

The values above are taken from PMC4552634, “A New Set of Chemical Starting Points with Plasmodium falciparum Transmission-Blocking Potential for Antimalarial Drug Discovery” (PLoS ONE, 2015).
